From PubChem BioAssay
TWEAK Fn14 block – inhibitors of TWEAK-Fn14 signaling, primary screen, luciferase reporter cells, uHTS | TWEAK-stimulated Fn14 reporter cells, luciferase luminescence, 8 h | actives 2% (n = 360,000) | AID 1159606, 2016 | inhibition, % at 10 µM; in the data active = inhibition above about 50%
TROY NFkB inh – inhibitors of TROY-driven NF-kB signaling, primary screen, Q293 LMP1-TROYcd cells, NF-kB luciferase, uHTS. Q293 LMP1-TROYcd NF-kB luciferase reporter, 4 h. inhibition, % at 10 µM. actives 0.98% (n = 360,000). AID 1347056, 2019;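 active = compounds whose plate-normalised and pattern-corrected inhibition of the luciferase reporter signal at the single screening dose is 50% or more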
HSP90 inh – HSP90 inhibitors, primary screen, cell lysate, luminescence; Rabbit reticulocyte lysate, luciferase refolding luminescence, 3 h; actives 0.91% (n = 290,000); Heat shock protein HSP 90 (rabbit reticulocyte lysate; luciferase refolding); inhibition, % at 5.6 µM; AID 1789, 2009;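 active = inhibition above the screen-wide mean plus 3 SD, computed separately per campaign, cut at about 16% in these data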;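 note: 0% = DMSO wells and 100% = 60 µM geldanamycin wells; inhibitors lower the luminescence because luciferase stays unfolded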
LGR2 inh – inhibitors of bursicon-induced LGR2 CRE-luciferase signal, primary screen, cell-based, HEK293, CRE-luciferase reporter, bursicon stimulation. Drosophila bursicon receptor LGR2 (rickets). bursicon-stimulated, 4 h. inhibition, % at 9.99 µM. actives 0.35% (n = 380,000). AID 720647, 2013;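 active = drop in luminescence signal, shown as inhibition above about 50% in the replicate tests, limit read from the data, passing the limit was not always enough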;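 note: agonist challenge used bursicon conditioned medium at about half maximal strength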
Starred values were filed as active, the others as inactive; . = no result given. This is a sample that favours compounds with a hit; in the whole collection about 2.2% have one here.

SMILES	TWEAK Fn14 block	TROY NFkB inh	HSP90 inh	LGR2 inh
COc1ccc(OC)c(-c2c3cc(O)c(=O)cc-3oc3cc(O)c(O)cc23)c1	73.7*	11.4	5.1	.
COc1ccc(NC(=O)Nc2ccc3c(c2)[C@H]2C[C@H](CC(=O)N4CCN(C)CC4)O[C@H](CO)[C@H]2O3)cc1	.	.	.	11.1
Cc1ccc(S(=O)(=O)Nc2ccc3c(c2)C(=O)N([C@H](C)CO)C[C@H](C)[C@@H](CN(C)C(=O)c2ccncc2)OCCCC[C@H](C)O3)cc1	.	.	.	11.9
COc1ccc(S(=O)(=O)N(C)C[C@H]2Oc3ccc(NC(=O)Cn4cnnn4)cc3CC(=O)N([C@@H](C)CO)C[C@H]2C)cc1	.	.	.	-5.2
COc1ccc(C#Cc2ccc([C@H]3[C@@H](CO)N4C(=O)CN(C(=O)c5cccnc5)C[C@@H]34)cc2)cc1	.	.	.	-16.7
O=C(c1cccnc1)N1CC(=O)N2[C@H](C1)[C@@H](c1ccc(C#CCC3CCCC3)cc1)[C@@H]2CO	.	.	.	4.2
O=C(CN1C(=O)c2ccccc2S1(=O)=O)c1ccccc1F	93.1*	77.7*	12.2	73.3*
O=C1C(=Cc2ccc(Cl)cc2)CCc2ccccc21	70.5*	53.8*	.	-0.9
COc1cc(C(=O)NNC(=O)c2ccc3ccccc3n2)cc(OC)c1OC	-23.3	-24.7	.	-14.8
CC(C)c1ccc(NC(=O)Nc2nc(C(N)C(C)C)cs2)cc1 (stereo not drawn)	-0.4	5.2	.	8.9
Cc1cc(Cl)ccc1OCC(=O)OCC(=O)Nc1ccc(Cl)cn1	-3.4	-16.1	.	-15.9
Oc1cc(NCc2cccnc2)ccc1-c1nc2ccccc2o1	102.9*	-37.7	-2.7	.
Cc1cc(Br)cn2c(Cc3cccc(Cl)c3)c(-c3ccco3)nc12	67.6*	3.3	.	14.5
O=[N+]([O-])c1ccccc1-c1ccc(/C=N/n2cnnc2)o1	-3.4	2.5	-1.9	.
CC(C)(C)NCC(=Cc1ccccc1)C(=O)c1ccccc1	99.3*	21.2	.	72.5*
COc1cc(C(=O)Oc2cccc(Nc3ncnc4ccccc34)c2)cc(OC)c1OC	99.3*	78.5*	-3.9	85.4*
CC(=O)Nc1cccc(NC(=O)CSc2ncc(-c3ccc(Cl)cc3)n2Cc2ccco2)c1	80.6*	61.1*	4.5	.
c1ccc2c(-c3cnc4cccnn34)cncc2c1	21.8	4.0	.	-9.0
CC(C)(C)OC(=O)N/N=C\c1ccc([N+](=O)[O-])s1	90.5*	66.3*	1.3	-13.9
Oc1ccc(N=Nc2ccc3c(c2)OCCO3)c2cccnc12	4.9	76.0*	7.0	-40.8
COc1ccc2c(c1)CC/C(=C\c1ccc(OC)c(Cn3cccn3)c1)C2=O	58.7*	43.5	3.4	.
CCOc1ccc2nc(N3CCC(C(=O)N4CCN(c5ncccn5)CC4)CC3)sc2c1	0.3	-23.5	.	-49.2
CC(=O)c1cccc(NC(=O)CSc2nc(C3CC3)nc3ccccc23)c1	57.6*	39.8	2.7	14.5
Cc1ccc(C(=O)Nn2c(N)c(S(=O)(=O)c3ccc(C)cc3)c3nc4ccccc4nc32)cc1	22.9	7.0	5.7	.
CCOc1ccc(CN2CCN(Cc3c(C)nn(CC)c3C)CC2CCO)cc1 (stereo not drawn)	75.6*	0.5	1.3	-7.6
SMILES	TWEAK Fn14 block	TROY NFkB inh	HSP90 inh	LGR2 inh
COc1ccc(NC(=S)c2ccc3ccccc3n2)cc1	-13.2	-28.8	1.8	.
O=C1C(=Cc2ccccc2Cl)CCc2ccccc21	57.6*	18.8	.	9.8
S=C(Nc1cccnc1)Nc1cccc2cnccc12	28.1	9.8	8.6	13.5
CCOC(=O)C1=C(CC)Nc2ccccc2N=C1NC(=O)Nc1ccc(Cl)c(Cl)c1	72.9*	53.3*	0.1	32.1
C[C@H]1CN([C@@H](C)CO)C(=O)c2cc(-c3cncnc3)cnc2O[C@H]1CN(C)Cc1ccc(F)cc1	.	.	.	-10.6
COc1cc2cncc(Cc3ccc(Cl)cc3)c2cc1OC	75.4*	58.0*	.	.
O=C(C[C@H]1CC[C@H]2[C@@H](COC[C@H](O)CN2C(=O)Nc2ccc(Cl)c(Cl)c2)O1)NCc1ccncc1	.	.	.	5.6
C[C@@H]1CN([C@H](C)CO)C(=O)c2cc(C#CC3CC3)cnc2O[C@H]1CN(C)S(=O)(=O)c1cccc(F)c1	.	.	.	12.2
O=C(CN1C(=O)c2ccccc2S1(=O)=O)c1cccc(Br)c1	99.3*	79.6*	0.5	38.1
COCCN(C(=O)c1csnn1)C(C(=O)NC1CCCC1)c1ccccc1F (stereo not drawn)	65.8*	16.6	1.5	-3.2
COc1ccc(/C=C2/CCc3ccccc3C2=O)cc1OC	16.9	-21.7	-5.0	-58.0
CC(C)C#Cc1cnc2c(c1)C(=O)N([C@H](C)CO)C[C@H](C)[C@@H](CN(C)C(=O)c1cccnc1)O2	.	.	.	-3.7
CC(=O)c1c(C)oc2ccc(NS(=O)(=O)c3ccc(F)cc3C)cc12	56.3*	32.9	-2.8	-1.1
CC(C)NC(=O)N[C@@H]1C=C[C@@H](CC(=O)NCCCN(C)C)O[C@H]1CO	.	.	.	-3.9
O=C(CC(Nc1ccccc1)C(=O)O)c1ccccc1 (stereo not drawn)	5.5	-24.9	.	.
CC(C)NC(=O)N(C)C[C@@H]1Oc2c(NC(=O)C3CC3)cccc2C(=O)N([C@@H](C)CO)C[C@H]1C	.	.	.	-2.7
COc1cc(OC)cc(C(=O)NNC(=O)c2ccc3ccccc3n2)c1	36.9	57.1*	.	-10.1
O=C(N/N=C/c1cn(-c2cccs2)nc1-c1ccccc1)c1ccccc1Br	40.5	-28.8	3.3	.
C[C@@H]1CN([C@@H](C)CO)C(=O)c2cc(NS(=O)(=O)c3ccccc3)ccc2O[C@@H](C)CCCCO[C@@H]1CN(C)S(=O)(=O)c1ccc(Cl)cc1	.	.	.	13.0
CCc1ccc(NC(=O)c2nc(S(=O)(=O)Cc3ccccc3)ncc2Cl)cc1	85.9*	78.8*	0.2	3.3
Cc1ccccc1C1=C/C(=C(\SS/C(C(=O)c2ccc(OCC(=O)O)c(Cl)c2Cl)=C2\C=C(c3ccccc3C)SS2)C(=O)c2ccc(OCC(=O)O)c(Cl)c2Cl)SS1	57.2*	38.9	.	.
Cc1cc(C)c2nc(C(F)(F)F)c(C#N)c(N)c2c1	70.4*	21.9	-3.1	.
O=C(NCCN1C(=O)S/C(=C\c2ccc(Cl)c(Cl)c2)C1=O)c1ccc2c(c1)C(=O)N(Cc1ccncc1)C2=O	58.1*	-23.4	-2.6	11.5
c1csc(-c2nnc(-c3ccc(N4CCOCC4)cc3)o2)c1	58.7*	-3.4	4.6	.
